The record followed here is PubChem BioAssay AID488857 (Sanford-Burnham Center for Chemical Genomics, 2010).

The campaign covered roughly 1,400 compounds. About 560 (40%) were called active.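 Rule for the calls: active = mean inhibition over duplicate tests at 10 µM above 50%; inactive = the rest.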 The set was probably picked from earlier hits. This is one part of the list.

The experiment can be described thus: ASC/caspase-1 reporter retest in S. cerevisiae at one dose, specificity check for NALP1 project (AID 488857). Particulars: S. cerevisiae ASC/Caspase-1, beta-galactosidase luminescence, 24 h; at 10 µM; hits give high values.
Turning to `COC(=O)N/N=C(\C)c1ccc2ccccc2c1OC(F)F`, the inhibition was 62.3% (active).
Next, `CC(C)(CN1CCN(Cc2ccccc2)CC1)NS(=O)(=O)c1ccc(Cl)cc1`: 41.8% (inactive); `Cn1cccc1/C=N/N1CCN(Cc2ccc(Cl)cc2)CC1`: 51.9% (active).
Next, `Cc1cc(C)n(C(C[N+](=O)[O-])c2ccc(Cl)cc2)n1` (stereo not drawn): 99.2% (active).
Then `COc1ccccc1CN(Cc1nc2ccccc2c(=O)[nH]1)C(=O)Nc1ccccc1`, with 46.4% (inactive).
For `COc1ccc(CCNC(=O)c2sc3cc(C)ccc3c2Cl)cc1`, the inhibition was 43.6% (inactive).
Then `CCCNCC1COc2ccccc2O1` (stereo not drawn), with 37.9% (inactive); and `COc1ccc(C(=O)Nc2ccc(S(=O)(=O)Nc3nccc(C)n3)cc2)cc1OC`, with 35.9% (inactive); and `Cc1ccc(F)cc1NCC(=O)Nc1ccc(Br)cc1`, with 41.2% (inactive).
Take `Cc1sc(-c2ccncc2)nc1OC(=O)c1ccccc1`: the inhibition was 36.9% (inactive).
Then `O=C(NC(CO)Cc1ccc([N+](=O)[O-])cc1)C(Cl)Cl` (stereo not drawn), with 34.8% (inactive); and `CCOC(=O)/C(=N\Nc1ccc(Cl)cc1)c1csc(Nc2ccccc2)n1`, with 31.7% (inactive).
Then `COC(=O)c1ccc(C(=O)OC)c(NC(=O)CN2CCN(c3ccccc3OC)CC2)c1`, with 49.2% (inactive); and `CC1CCCN(c2nc(NCc3ccco3)nc(N)c2[N+](=O)[O-])C1` (stereo not drawn), with 62% (active); and `C(=C\c1nc(N2CCCC2)c2ccccc2n1)/c1ccccc1`, with 91.5% (active).
Then `CC(C)CC(=O)N1CCN(c2ccc([N+](=O)[O-])cc2Cl)CC1`, with 39.9% (inactive); and `Cc1nc(C)c(/C(O)=C/c2nc3ccccc3oc2=O)s1`, with 44% (inactive); and `CC(C)(C)c1cc2cccnc2n1Cc1cccc(Cl)c1`, with 52.5% (active).
Consider `CC(=O)c1c(C)oc2c1C(=O)c1ccccc1C2=O`, for which the inhibition is 74.2% (active).
In the case of `CCN(c1ccccc1)S(=O)(=O)c1cc(NC(=O)Nc2ccccc2C#N)ccc1Cl`, the inhibition is 30.4% (inactive).
For the compound `CC(=O)/C=C/n1c(=S)oc2ccccc21`, the inhibition is 23.2% (inactive).
For `O=C(NN1C(=O)c2cc(Br)ccc2NC1c1cc(Br)cc(Br)c1O)c1ccncc1` (stereo not drawn), the inhibition was 76.2% (active).
Next, `COCc1cc(=O)[nH]c(/N=C(\N)Nc2cccc(C)c2)n1`: 25.1% (inactive).
Turning to `CCOC(=O)c1cc([N+](=O)[O-])c([N+](=O)[O-])cc1NC(C)=O`, the inhibition is 22.4% (inactive).
Next, `COc1cccc(F)c1C(C[N+](=O)[O-])c1c(N)n(C)c(=O)n(C)c1=O` (stereo not drawn): 97.7% (active); `OCCCN=c1cc(-c2ccccc2)oc2ccc(Cl)cc12`: 49.8% (inactive).
Next, `c1ccc2[nH]c3cc4ncnc4cc3nc2c1`: 46.6% (inactive); `S=C(NC1CCCCC1)NN(c1ccccc1)c1ccccc1`: 53.4% (active).
Then `c1ccc(-c2c(-c3ccccc3)n(Cc3ccco3)c3ncnc(NCCCn4ccnc4)c23)cc1`, with 46.7% (inactive); and `CC1CCCN(CCCOc2ccc(Cl)cc2Br)C1` (stereo not drawn), with 64.8% (active); and `CCOc1ccc(OCCSc2nc3ccccc3o2)cc1`, with 44.1% (inactive).
For the compound `CN1C(=O)CSc2ccc(NC(=O)N3CCN(c4ccccn4)CC3)cc21`, the inhibition was 40.5% (inactive).
Then `Cc1ccc(C(=O)/C=C/c2ccc3c(c2)OCO3)o1`, with 32.1% (inactive); and `CC(C)CN=C(NS(=O)(=O)c1ccccc1)C(Cl)(Cl)Cl`, with 51.1% (active); and `CCOc1cc(/C=N/NC(=O)c2nn(C)cc2Br)ccc1OCc1ccccc1Cl`, with 26.2% (inactive).
Then `Fc1ccccc1-c1ccc(/C=N/Nc2nc3ccccc3[nH]2)o1`, with 70% (active); and `CC1=CCC2C(=O)N(Cc3ccccc3)C(=O)C2C1` (stereo not drawn), with 33.4% (inactive); and `O=C(CCC1CCCCC1)N1CCN(Cc2ccc3c(c2)OCO3)CC1`, with 67% (active).
Then `Cc1ccc(C(=O)NCc2ccco2)cc1S(=O)(=O)Nc1cccc(Cl)c1`, with 38.6% (inactive).
On to `O=C(COC(=O)Cc1c(F)cccc1Cl)NCCC1=CCCCC1`, for which the inhibition was 61.6% (active).
Take `CS(=O)(=O)c1nc(-c2ccco2)cc(C(F)(F)F)n1`: the inhibition was 90.7% (active).
In the case of `CSc1sc(C(=O)N2CCc3ccccc32)cc1S(=O)(=O)C(C)C`, the inhibition is 30% (inactive).
For the compound `OC(CN1CCCCC1)Cn1c2ccc(Cl)cc2c2cc(Cl)ccc21` (stereo not drawn), the inhibition was 49% (inactive).
Next, `CCOC(=O)C1CCCCN1Cc1ccc(F)c(Br)c1` (stereo not drawn): 40.2% (inactive).
Then `COC(=O)c1c(S(=O)(=O)NCc2ccccc2)sc(C(=O)O)c1C`, with 32.3% (inactive); and `N#C/C(=C/c1cccs1)c1nc2ccccc2[nH]1`, with 98.2% (active).
As to `C/C(=N\NC(=O)Nc1ccccc1)c1ccccc1`, the inhibition was 41.4% (inactive).
As for `CCCCN(C)C(=O)c1nc2ccccn2c1CNCCCn1ncc2ccccc21`, the inhibition was 33.2% (inactive).
Next, `N/C(Cc1ccc(Cl)cc1Cl)=N\OC(=O)c1cccs1`: 53.2% (active); `COc1ccc(-c2nc3c(c(=O)[nH]c(=O)n3Cc3ccccc3)n2C)cc1`: 41% (inactive); `Cc1ccc(NC(=O)N2CCc3ccccc3C2)cc1`: 69.2% (active).
Then `Nc1ccc(Oc2cccc(Oc3ccc(N)cc3)c2)cc1`, with 48% (inactive); and `Cc1nnc(-c2ccccc2)o1`, with 39.7% (inactive).
Then `COc1ccc2c(c1)NC(=O)CC(c1ccccc1)=N2`, with 43.8% (inactive); and `Brc1cccc(OCCCCN2CCCCC2)c1`, with 53.8% (active).
On to `O=C(CCl)NC(=O)NC12CC3CC(CC(C3)C1)C2`, for which the inhibition was 59.9% (active).
Next, `Cc1ccc(NC(=O)CSC2=Nc3ccccc3C3CC=NN23)c(C)c1` (stereo not drawn): 56.6% (active); `CC(=O)c1ccc(S(=O)(=O)N2CCCC2)cc1`: 46.1% (inactive).
In the case of `COc1ccc(/C=C2\COc3ccccc3C2=O)cc1OC`, the inhibition is 81.6% (active).
Next, `O=C1C2C3C=CC(C2C(=O)N1CCCO)C1C2C(=O)N(CCCO)C(=O)C2C31` (stereo not drawn): 40.4% (inactive); `Cc1ccc(C(=O)Nc2ccc3nc(C)sc3c2)s1`: 87.8% (active); `c1cnc2c(c1)ccc1cccnc12`: 84.1% (active).
Then `O=C(Oc1cccc2cccnc12)c1ccc(N2C(=O)C3C4CCC(C4)C3C2=O)cc1` (stereo not drawn), with 31.9% (inactive).
Next, `Cn1ncc(S(=O)(=O)Cc2ccccc2)c(Cl)c1=O`: 39.1% (inactive).
Take `CC(C)NCCCCOc1cccc(Br)c1`: the inhibition was 45.5% (inactive).
Turning to `COc1ccc(Cc2nnc(SC)[nH]c2=O)cc1`, the inhibition was 20.1% (inactive).
Regarding `CCCCCCC1CCC(C(=O)Nn2c(C)nc3ccccc3c2=O)CC1` (stereo not drawn), the inhibition is 49% (inactive).
Next, `CC1=CC2=NC(=O)/C(=C\c3cccn3CCOc3cccc(C)c3)C(=N)N2O1`: 85.1% (active).
Next, `COc1ccc(C(=O)NC(=S)Nc2ccccc2N2CCCCC2)cc1[N+](=O)[O-]`: 68% (active); `CCn1cc(C(=O)O)c(=O)c2cc(F)c(N3CCNCC3)cc21`: 30.4% (inactive); `N#Cc1ccc(NC(=O)Nc2ccc(Cl)cc2)cc1`: 96.4% (active).
Next, `CCOC(=O)c1ccc(N2CCOCC2)c(NC(=O)COCC(=O)O)c1`: 9.9% (inactive); `CCC(C)NC(=O)c1cc2cc3ccc(OC)cc3nc2s1` (stereo not drawn): 56.8% (active).
As to `CCC(=O)N1CCc2cc(S(=O)(=O)N3CCc4ccccc43)ccc21`, the inhibition was 37% (inactive).
Then `Cn1nnc(NC(=O)/C=C/c2ccco2)n1`, with 45.4% (inactive); and `O=C(CSc1nc(-c2ccccc2)cs1)Nc1cccc([N+](=O)[O-])c1`, with 75.8% (active); and `N#CC1=C(N)Oc2n[nH]c(-c3cccs3)c2C1C1CCCCC1` (stereo not drawn), with 46.4% (inactive).
Next, `Cc1[nH]n(-c2ccccc2)c(=O)c1C(C[N+](=O)[O-])c1ccc(Br)cc1` (stereo not drawn): 79% (active); `COc1cccc(/C=N/NC(=O)CNC(=O)C2COc3ccccc3O2)c1O` (stereo not drawn): 42.9% (inactive); `CCc1cccc(C)c1NC(=S)NCCc1c(C)[nH]c2ccc(C)cc12`: 44.8% (inactive).
Then `C=CCOc1ccc2ccccc2c1/C=N/O`, with 64.3% (active).
On to `C/C(=N\Nc1nc2c(s1)CCCC2)c1ccccc1`, for which the inhibition was 37.2% (inactive).
For the compound `COc1ccc(CN2CC(C(=O)NCCN3CCN(c4ccccc4F)CC3)CC2=O)cc1` (stereo not drawn), the inhibition is 29.6% (inactive).
Next, `O=C(COc1ccc(Br)cc1Br)NC(=S)Nc1cccc(CO)c1`: 59.8% (active).
Next, `CN(C)CCCN(C(=O)CCOc1ccccc1)c1nc2c(F)cccc2s1`: 56% (active); `Cc1ccc(C)c(NC(=O)c2ccc(OC(=O)c3ccco3)cc2)c1`: 35.5% (inactive); `C#CCCCCCCC#CCN(C)C`: 33.6% (inactive).
Next, `O=C(NCc1cccs1)c1csc2ccccc12`: 57.2% (active).
As for `O=C(CCSc1nc2cc(Cl)ccc2o1)N1CCOCC1`, the inhibition was 32.5% (inactive).
Then `O=C(Nc1nc2ccccc2s1)C1c2ccccc2Oc2ccccc21`, with 39.3% (inactive); and `CN(C)CCCN(C(=O)c1ccc2c(c1)CCCC2)c1nc2ccc(F)cc2s1`, with 61.3% (active).
As for `O=C(NC(Nc1nc2ccc([N+](=O)[O-])cc2s1)(C(F)(F)F)C(F)(F)F)c1ccccc1Cl`, the inhibition was 100% (active).
Regarding `O=S(=O)(CC12C3C4C5C1C2C(Br)(C43)C51OCCO1)c1ccccc1` (stereo not drawn), the inhibition was 38.5% (inactive).
Next, `COc1ccc(NC(=O)c2sc(N3CCOCC3)nc2-c2ccccc2)c(OC)c1`: 57.7% (active); `Cc1nc(NC(=O)/C=C/c2ccccc2)n[nH]1`: 48.2% (inactive); `Cc1sc2nc(SCC(=O)NCc3ccco3)n(Cc3ccccc3)c(=O)c2c1C`: 23.5% (inactive).
Then `CCOc1ccc(C(=O)NC(=S)Nc2ccccc2N2CCCCC2)cc1[N+](=O)[O-]`, with 62.5% (active); and `O=S(=O)(NC1CCCCC1)c1ccc(F)c2ccccc12`, with 57.7% (active); and `COc1ccccc1NC1=C(N2CCCCC2)C(=O)c2ccccc2C1=O`, with 81.7% (active).
Take `CCN(CC)S(=O)(=O)c1cccc(C(=O)Oc2cccc(NC(=O)c3cccs3)c2)c1`: the inhibition was 35.9% (inactive).
With `COC(=O)COc1ccc(S(=O)(=O)NCCC2=CCCCC2)cc1Cl`, the inhibition is 40.1% (inactive).
For `O=C(Nc1ccc(Br)c(Cl)c1)C1CC1`, the inhibition was 51% (active).
Next, `COc1cc(C(=O)CCN2CCC(c3ccccc3)C2)cc(OC)c1OC` (stereo not drawn): 44.2% (inactive).
